# Laboratory results reported in a collection of fitness landscapes (doi:10.1016/j.celrep.2020.107928).
# Whole data set: some 81,000 sequences, median “one-hybrid fitness for binding NBS DNA” near -0.1, cut for the highest 2% near 0.36. What follows is part of a selection rich in the highest values, with near analogues and random picks from the rest.
# B1: Caulobacter ParB omega fusion; a variant is named by its letters at X, in order, B8GW30 (parent)
# chain: MESVVVGEPGMSEGRRGLGRGLSALLGEVDAAPAQAPGEQLGGSREAPIEILQRNPDQPRRTFREEDLEDLSNSIREKGVLQPILVRPSPDTAGEYQIVAGERAWRAAQRAGLKTVPIMVRELDDLAVLEIGIIENVQRADLNVLEEALSYKVLMEKFERTQENIAQTIGKSXSHVANXMRLLXLPDEVQSYLVSGELTAXHARAIAAAADPVALAKQIIEGGLSVRETEALARKAPNLSAGKSKGGRPPRVKDTDTQALESDLSSVLGLDVSIDHRGSTGTLTITYATLEQLDDLCNRLTRGI
# Variants of: B1
# Assay: one-hybrid fitness for binding NBS DNA (the Noc-binding site; scaled: cognate 1, non-cognate 0); higher = stronger binding
# Conditions: with NBS DNA site
# In short: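 On M9-minus-histidine containing 0.1 mM IPTG and 5 mM 3-AT, E. coli USO cells with a HIS3 reporter, site 19 bp from the promoter, grew 48 hours at 37°C to select Caulobacter ParB libraries randomised at four specificity codons. Plasmids from before and after were Illumina-sequenced, with three replicate libraries pooled and variants under 10 reads left out. Fitness is the log change in variant-to-wild-type read ratio, rescaled against cognate and non-cognate.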
row,Variant,one-hybrid fitness for binding NBS DNA
1,TEMV,≤ 0.2
2,FTMS,≤ 0.2
3,MEGT,≤ 0.2
4,APSI,≤ 0.2
5,RVGN,≤ 0.2
6,RVGR,0.491
7,RVGP,≤ 0.2
8,RVGT,0.491
9,RVGM,≤ 0.2
10,RVGH,≤ 0.2
11,RVGD,≤ 0.2
12,RVGF,≤ 0.2
13,RVGS,0.463
14,AKNC,≤ 0.2
15,RDQV,≤ 0.2
16,QMHW,≤ 0.2
17,MIEP,≤ 0.2
18,EVLS,≤ 0.2
19,MMLC,≤ 0.2
20,CVFT,≤ 0.2
21,HSNA,≤ 0.2
22,QYRD,≤ 0.2
23,QYRH,0.541
24,QYRN,0.38
25,QYRP,0.216

row,Variant,one-hybrid fitness for binding NBS DNA
1,QYDH,≤ 0.2
2,QYYS,0.312
3,QYIS,0.202
4,QYYH,≤ 0.2
5,QYRS,0.644
6,GEPE,≤ 0.2
7,HWPK,≤ 0.2
8,GQSC,≤ 0.2
9,RFKM,≤ 0.2
10,AIRM,≤ 0.2
11,RLKD,≤ 0.2
12,RPKS,≤ 0.2
13,RCKS,0.612
14,RFKH,≤ 0.2
15,RHKS,0.57
16,RHKN,0.205
17,RHKP,≤ 0.2
18,RLKS,0.554
19,RFKN,≤ 0.2
20,RCKD,≤ 0.2
21,RLKN,≤ 0.2
22,RFKS,0.444
23,TSAW,≤ 0.2
24,RVSW,≤ 0.2
25,DRFC,≤ 0.2

row,Variant,one-hybrid fitness for binding NBS DNA
1,SYSC,≤ 0.2
2,PYQW,≤ 0.2
3,SPAY,≤ 0.2
4,KNRG,≤ 0.2
5,RIKS,0.499
6,RIVS,≤ 0.2
7,RSKS,0.567
8,RAKH,0.36
9,RIKP,≤ 0.2
10,RAKS,0.571
11,RSVS,0.285
12,RAVS,0.239
13,RSKD,≤ 0.2
14,HGYR,≤ 0.2
15,STVP,≤ 0.2
16,PRHI,≤ 0.2
17,VTRH,≤ 0.2
18,QTNL,0.214
19,RLFT,0.238
20,RIAT,0.376
21,RMFT,0.261
22,RSAN,≤ 0.2
23,RDAT,≤ 0.2
24,RIAD,≤ 0.2
25,RMAT,0.426

row,Variant,one-hybrid fitness for binding NBS DNA
1,RLAT,0.423
2,RIFT,≤ 0.2
3,RLAD,≤ 0.2
4,RMAP,≤ 0.2
5,RSAT,0.414
6,LYNV,≤ 0.2
7,GATD,≤ 0.2
8,PPMS,≤ 0.2
9,HKTC,≤ 0.2
10,MLVG,≤ 0.2
11,YTRD,≤ 0.2
12,RCAV,≤ 0.2
13,RHAT,0.432
14,RCAT,0.515
15,RHFT,0.245
16,RAAT,0.364
17,RHAH,≤ 0.2
18,RAAP,≤ 0.2
19,RPAT,≤ 0.2
20,RFAT,≤ 0.2
21,RAFT,0.242
22,TFCI,≤ 0.2
23,NDTY,≤ 0.2
24,AWHV,≤ 0.2
25,HGAR,≤ 0.2

row,Variant,one-hybrid fitness for binding NBS DNA
1,EIKR,≤ 0.2
2,WKER,≤ 0.2
3,RSQR,0.44
4,RCQR,0.512
5,RFQR,0.282
6,RDQR,≤ 0.2
7,RPQR,≤ 0.2
8,RSQP,≤ 0.2
9,FPQS,≤ 0.2
10,RQKQ,0.244
11,RQHF,≤ 0.2
12,RQSP,≤ 0.2
13,RQSN,≤ 0.2
14,RQVT,0.216
15,RQHK,≤ 0.2
16,RQKT,0.63
17,RQNH,0.34
18,RQSS,0.446
19,RQNS,0.48
20,RQHT,0.417
21,RQDS,≤ 0.2
22,SYHE,≤ 0.2
23,SRKD,≤ 0.2
24,HWGA,≤ 0.2
25,RMER,0.227

row,Variant,one-hybrid fitness for binding NBS DNA
1,EGHG,≤ 0.2
2,DQTE,≤ 0.2
3,MCRV,≤ 0.2
4,RQGT,0.351
5,RQCT,0.382
6,RQCP,≤ 0.2
7,RQCH,≤ 0.2
8,RQDT,0.268
9,RQAD,≤ 0.2
10,RQST,0.474
11,RQNP,≤ 0.2
12,RQNT,0.53
13,RQFT,0.204
14,RQSG,≤ 0.2
15,RQAT,0.385
16,SAEQ,≤ 0.2
17,SIIG,≤ 0.2
18,HRTH,≤ 0.2
19,VQPC,≤ 0.2
20,RQFS,0.206
21,RQRT,0.615
22,RQPT,≤ 0.2
23,RQAS,0.38
24,RQYT,0.353
25,RQAH,≤ 0.2

row,Variant,one-hybrid fitness for binding NBS DNA
1,PKKW,≤ 0.2
2,TRLN,≤ 0.2
3,IGRT,≤ 0.2
4,QQFV,≤ 0.2
5,QQKV,0.533
6,QQDV,≤ 0.2
7,QQYV,≤ 0.2
8,QQRV,0.493
9,QQVV,≤ 0.2
10,VRMV,≤ 0.2
11,RSFA,≤ 0.2
12,RCFA,≤ 0.2
13,RRAA,0.664
14,RCAA,0.234
15,RRFA,0.569
16,RPAA,≤ 0.2
17,FQVR,≤ 0.2
18,TYLE,≤ 0.2
19,YVWI,≤ 0.2
20,RRYA,0.684
21,RCSA,0.232
22,RSYA,≤ 0.2
23,RSTA,≤ 0.2
24,RRTA,0.619
25,RCYA,0.24

row,Variant,one-hybrid fitness for binding NBS DNA
1,RSSA,≤ 0.2
2,RRGA,0.664
3,RCGA,0.259
4,RCTA,0.238
5,RRSA,0.605
6,RPGA,≤ 0.2
7,AHHE,≤ 0.2
8,WMIS,≤ 0.2
9,DNAG,≤ 0.2
10,VKPI,≤ 0.2
11,VNAV,≤ 0.2
12,CCMW,≤ 0.2
13,QMGI,≤ 0.2
14,TSPL,≤ 0.2
15,RQFK,≤ 0.2
16,VLYA,≤ 0.2
17,QHGK,≤ 0.2
18,IVPF,≤ 0.2
19,PKES,≤ 0.2
20,VFPS,≤ 0.2
